High-throughput results as filed in PubChem BioAssay.
In the library only some 11% were active in any assay of this set; here they are far more common.
JMJD2A Tudor inh: blocks the human JMJD2A Tudor domain | O75164 | AlphaScreen JMJD2A-Tudor / H3K4me3 peptide binding | Potency, µM (doses to about 114 µM), most hits filed as inhibitors | 390,000 tested, 4.4% active | AID 504339; also: nearly all actives have a fitted effect of over 50% in size
BAZ2B inh: blocks human BAZ2B; Potency, µM (top dose mostly 114 µM), actives largely listed as inhibitors; 360,000 tested, 4.4% active; Q9UIF8; AlphaScreen BAZ2B-H3K14Ac peptide displacement; AID 504333; also: nearly all actives have a fitted effect of over 60% in size
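AlphaScreen displacement of biotin-H3(5-23)K14Ac peptide (50 nM final) from BAZ2B (50 nM final) in PBS pH 7.4, 0.01% Tween-20; complex preformed 30 min RT, then compounds (top 110 uM) 30 min RT, beads 20 min dark.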
G9a block: inhibitors of human histone lysine methyltransferase G9a. Q96KQ7. 350,000 tested, 8.8% active. G9a H3K9 monomethylation, AlphaScreen, 2 h. Potency, µM (top dose mostly 102 µM), most hits filed as inhibitors; also: nearly all actives have a fitted effect of over 75% in size
Target sequence (Q96KQ7 913-1193 limits assumed): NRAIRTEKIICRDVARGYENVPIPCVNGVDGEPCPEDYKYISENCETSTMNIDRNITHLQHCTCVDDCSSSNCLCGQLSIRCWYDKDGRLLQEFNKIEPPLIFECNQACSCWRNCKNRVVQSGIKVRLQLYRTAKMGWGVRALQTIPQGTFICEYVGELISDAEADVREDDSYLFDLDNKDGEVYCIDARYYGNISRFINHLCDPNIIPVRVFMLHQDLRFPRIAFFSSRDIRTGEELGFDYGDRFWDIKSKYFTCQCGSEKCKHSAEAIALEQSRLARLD
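Signal arises when biotinylated H3K9 peptide, once monomethylated, bridges streptavidin donor and antibody-captured acceptor beads. Enzyme at 20 nM was preincubated 15 min with test compounds; peptide 500 nM and SAM 20 uM then reacted for 2 h.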
HP1b binding inh: blocks HP1-beta chromodomain binding to methylated histone tails; AlphaScreen HP1-beta / biotin-H3K9me3 peptide binding; Potency, µM (highest dose often 114 µM), most hits filed as inhibitors; 390,000 tested, 0.56% active; AID 540317; also: nearly all actives have a fitted effect of over 70% in size
Target sequence (P83916 whole entry, looked up): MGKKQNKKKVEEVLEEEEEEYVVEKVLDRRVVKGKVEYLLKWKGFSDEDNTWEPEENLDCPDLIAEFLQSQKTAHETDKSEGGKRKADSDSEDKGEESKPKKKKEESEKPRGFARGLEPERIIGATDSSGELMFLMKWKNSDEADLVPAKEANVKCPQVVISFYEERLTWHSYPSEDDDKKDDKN
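AlphaScreen: HP1-beta (50 nM) preformed 30 min with biotin-H3(1-18)K9me3 peptide (50 nM) in PBS pH 7.4, 0.01% Tween-20. Compound added for 30 min at RT, then streptavidin donor/nickel chelate acceptor beads (10 ug/mL) for 30 min.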
L3MBTL1 block: inhibitors of human L3MBTL1 | Q9Y468 | AlphaScreen L3MBTL1–H3K9me1 peptide binding | Potency, µM (doses to about 57.1 µM), hits mostly inhibitors | 230,000 tested, 0.66% active | AID 485360; also: nearly all actives have a fitted effect of over 60% in size
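AlphaScreen assay: L3MBTL1 (50 nM final) was preincubated 30 min at room temperature with biotinylated H3(1-15)K9me1 peptide (75 nM final), then 30 min with library compounds; streptavidin donor and nickel chelate acceptor beads (10 ug/mL final) added, 30 min dark.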
A number is an active result; i = inactive; ? = inconclusive; nt = not tested or not shown; ! = not active in a repeat; [ ] = dose if it differs, or a comment. Calls follow the shape of the dose curve; as a rule, active = well fitted inhibition curve with a large enough effect; inconclusive = small, poorly fitted or top-dose-only effect; inactive = no such curve, though single readings can be large or run the other way.

SMILES | JMJD2A Tudor inh | BAZ2B inh | G9a block | HP1b binding inh | L3MBTL1 block
COc1ccc(CN2CCN(C(=O)c3ccco3)CC2)cc1 | i | i | i | i | i
O=[N+]([O-])c1ccc(O)c(/C=N/Nc2ncnc3c2cnn3-c2ccccc2)c1 | 79.4µM | ? | i | i | nt
COc1ccccc1NCC(=O)N/N=C/C=C/c1ccccc1 | ? | ? | 28µM | i | i
COc1cc(Cl)c(S(=O)(=O)NCCc2c(C)[nH]c3c(C)cccc23)cc1Cl | 50µM | 32µM | i | i | nt
O=C(COC(=O)c1ccc(O)cc1)Nc1ccc(N2CCCCC2)cc1 | ? | ? | 45µM | i | nt
CC(C)(C)c1ccc(C(=O)Nc2nnc3n2CCS3)cc1 | i | i | i | i | nt
Cc1c(Cl)c([N+](=O)[O-])nn1CCCC(=O)N(Cc1ccccc1)Cc1ccccc1 | i | i | i | i | i
Cc1ccc(NC(=O)CNC(=O)OCc2ccccc2)cc1C | 56.2µM | i | i | i | i
CN(NC(=O)c1ccccc1F)c1ncccc1[N+](=O)[O-] | i | i | i | i | nt
COc1ccc2oc(=O)c(/C(C)=N/Nc3ccccc3)cc2c1 | i | nt | 12.6µM | i | nt
CCN1/C(=C/C=C/c2oc3ccc(-c4ccccc4)cc3[n+]2CC)Oc2ccc(-c3ccccc3)cc21 | ? | 28µM | nt | i | i
O=C(NNC(=O)c1ccccc1O)c1cccc(Br)c1 | i | i | nt | i | i
O=S(=O)(c1c(F)cccc1F)N1CCN(C(=S)NCc2ccc3c(c2)OCO3)CC1 | i | i | 31.6µM | i | i
COCCN1C(=O)c2oc3ccccc3c(=O)c2C1c1ccc(O)c(OC)c1 (stereo unspecified) | i | i | ? | i | ?
COc1ccc(-n2c(C)cc(/C=C3\SC(=S)N(Cc4ccco4)C3=O)c2C)cc1 | ? | ? | 25.1µM | i | i
COc1ccc(/C=N/NC(=O)CN2CCCCCCC2)c(C)c1C | 5µM | 56µM | 8.9µM | ? | nt
CCOc1ccccc1N1CCN(C(=O)NCc2ccc(C)cc2)CC1 | i | i | i | i | nt
CC1CCN(C(=O)COc2ccc(Nc3ccccc3)cc2)CC1 | ? | i | 50µM | i | ?
Cc1csc2nc(COc3ccccc3NC(=O)c3ccco3)cc(=O)n12 | i | i | i | i | nt
CC(=O)c1sc(N/N=C\c2ccc(N(C)C)cc2)nc1C | i | i | i[0.501 µM] | i | i[2.29 µM]
Cc1cc(=O)[nH]c(-n2[nH]c3c(c2=O)CCCC3)n1 | 2.24µM | 12.6µM | i | i | i
C[N+]1(CC(O)COCC2COc3ccccc3O2)CCOCC1 (stereo unspecified) | i | i | 35µM | i | nt
Cc1[nH]n(-c2ccccc2)c(=O)c1/C=N/NC(=O)c1cccc(F)c1 | 79µM | 79µM | 25µM | i | nt
CC1CCN(C(=O)COC(=O)CSc2ccc(C(N)=O)cc2[N+](=O)[O-])CC1 | i | i | i[2.33 µM] | i | i
Cc1ccc(-n2nc(C)c3c(C)cc(=O)n(CC(=O)NC(C)c4ccccc4)c32)cc1 (stereo unspecified) | i | i | i | i | nt
SMILES | JMJD2A Tudor inh | BAZ2B inh | G9a block | HP1b binding inh | L3MBTL1 block
Cc1ccc(N2C(=O)c3ccccc3C2Nc2ccccc2F)nc1 (stereo unspecified) | i | i | 50.1µM | i | nt
COc1ccc(CSCCc2n[nH]c(=S)n2-c2ccccc2)cc1 | 50µM | ? | ? | i | ?
COc1ccc(N2CCN(C(CNC(=O)c3ccco3)c3ccco3)CC2)cc1 (stereo unspecified) | i | i | 28.2µM | i | i
CS(=O)(=O)NCC(c1ccco1)N1CCN(c2ccc(F)cc2)CC1 (stereo unspecified) | i | i | 45µM! | i | i
COc1cccc(NC(=O)c2ccc3c(O)c(S(=O)(=O)c4ccccc4)c(=O)[nH]c3c2)c1 | 44.7µM | i | i | i | nt
CC1=C(C(=O)Nc2ccccc2C)C(c2ccc[nH]2)n2ncnc2N1 (stereo unspecified) | 56µM | 50µM | i | i | nt
CCOC(=O)c1ccc(OC(=O)c2cn(-c3cccc(OC)c3)c(=O)c3ccccc23)cc1 | i | i | i | i | nt
COc1ccc(/C=C/C(=O)Nc2nc(N)n(-c3ccccc3)n2)cc1 | i | 50.1µM | i | i | i
COc1ccc(/C=C/C(=O)NCc2ccccn2)cc1 | i | i | i | i | i
Cc1cccc(Nc2nc(-c3cccs3)cs2)n1 | i | i | 8.9µM | i | i[11.4 µM]
Cc1ccc(CCNC(=O)CCSCc2ccccc2Cl)cc1 | i | i | i | i | nt
CC(=O)N1CCN(c2ccc(NCc3ccc(-c4ccc(Br)cc4)o3)cc2)CC1 | 25.1µM | nt | nt | i | i
CC1S/C(=N/N=C/c2cccs2)NC1=O (stereo unspecified) | i | i | i | i | ?
O=C(NC1c2ccccc2-c2ccccc21)c1ccco1 | 56.2µM | i | i | i | i
COc1ccccc1Nc1ccc(C(=O)NCc2cccs2)cn1 | i | i | i | i | i
COc1cccc(NC(=O)c2cnn(-c3ccccc3)c2-n2cccc2)c1 | i | i | i | i | nt
COc1ccccc1NC(=O)c1c(C)cc(C)nc1SCC(=O)Nc1ccc(C)cc1 | i | i | i | i | nt
CCCCN(C(=O)c1[nH]c(C)c(C(=O)OCC)c1C)c1c(N)n(CCCC)c(=O)[nH]c1=O | i | i | ? | i | i
CC1CCN(Cc2cc(=O)oc3ccc(C(C)C)cc23)CC1 | i | i | i | i | nt
Cc1cccn2c(CN3CCNC(=O)CC3)c(C(=O)N(C)CCc3ccccc3)nc12 | i | i | i | i | i
C=CCn1c(O)c(C2=c3ccccc3=NC2=O)sc1=Nc1ccc(O)cc1 | 22µM | 22µM | i[12.7 µM] | ? | nt
CN(C)c1ccc(NC(=O)CSCc2nc3c(nnn3Cc3ccc(F)cc3)c(=O)[nH]2)cc1 | 50.1µM | ? | ? | i | i
O=[N+]([O-])c1ccccc1/C=N\N1CCN(c2ccccc2)CC1 | 40µM | 18µM | 10µM | ? | ?
Cc1cc(C(=O)Nc2sc(C)c(C)c2C#N)no1 | i | i | ? | i | i
CC(=O)c1nn(-c2ccc(OC(F)(F)F)cc2)nc1Nc1ccc(Cl)cc1 | i | i | i | i | nt
CCOC(=O)c1c(NC(=O)C(C)Sc2cn(CCNC(=O)c3ccc(OC)c(OC)c3)c3ccccc23)sc2c1CCC2 (stereo unspecified) | ? | i | ? | i | nt
